Results filed as inconclusive are left out. Active and inactive are the calls of the source. Rule for the calls: active = hit-call score of the fitted dose curve at least 0.9, where 1 is the maximum; inconclusive = response in the unintended direction; inactive = score below 0.9.

Chain of Nuclear receptor subfamily 4 group A member 2 (Homo sapiens) (P43354 whole entry, looked up): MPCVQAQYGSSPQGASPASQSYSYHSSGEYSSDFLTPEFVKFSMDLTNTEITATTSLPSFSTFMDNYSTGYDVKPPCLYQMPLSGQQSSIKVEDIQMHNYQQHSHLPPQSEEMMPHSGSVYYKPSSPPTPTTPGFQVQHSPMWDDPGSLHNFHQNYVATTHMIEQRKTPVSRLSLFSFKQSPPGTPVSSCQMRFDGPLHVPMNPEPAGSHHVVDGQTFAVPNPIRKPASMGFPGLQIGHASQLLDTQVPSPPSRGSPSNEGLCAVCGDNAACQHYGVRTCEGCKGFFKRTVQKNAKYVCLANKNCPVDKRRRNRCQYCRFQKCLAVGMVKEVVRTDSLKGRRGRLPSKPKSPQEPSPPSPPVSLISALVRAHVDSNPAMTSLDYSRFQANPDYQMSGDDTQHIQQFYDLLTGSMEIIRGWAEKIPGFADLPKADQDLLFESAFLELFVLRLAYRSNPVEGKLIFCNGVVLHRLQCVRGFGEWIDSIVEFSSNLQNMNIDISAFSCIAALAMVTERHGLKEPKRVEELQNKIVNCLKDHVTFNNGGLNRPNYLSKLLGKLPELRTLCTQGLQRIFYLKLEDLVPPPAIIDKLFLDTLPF

The test concerns the target Nuclear receptor subfamily 4 group A member 2 (Homo sapiens) (UniProt P43354). In words: ATG_NURR1_TRANS: Attagene TRANS-FACTORIAL HepG2 Assay for human Nuclear Receptor Related Protein 1 (NURR1) (AID 2282985). The settings on record: HepG2 Attagene TRANS reporter, mRNA readout. The protocol:
ATG_TRANS is a cell-based, multiplexed-readout assay that uses HepG2, a human liver cell line, with measurements taken at 24 hours after chemical dosing in a 24-well plate.ATG_NURR1_TRANS is one of 30 assay component(s) measured or calculated from the ATG_TRANS assay. It is designed to make measurements of mRNA induction, a form of inducible reporter, as detected with fluorescence intensity signals by Reverse transcription polymerase chain reaction (RT-PCR) and Capillary electrophoresis technology.Data from the assay component ATG_NURR1_TRANS was analyzed into 1 assay endpoint. This assay endpoint, ATG_NURR1_TRANS, was analyzed in the positive analysis fitting direction relative to DMSO as the negative control and baseline of activity. Using a type of inducible reporter, measures of mRNA for gain-of-signal activity can be used to understand the reporter gene at the transcription factor-level as they relate to the gene NR4A2. Furthermore, this assay endpoint can be referred to as a primary readout, because this assay has produced multiple assay endpoints where this one serves a reporter gene function. To generalize the intended target to other relatable targets, this assay endpoint is annotated to the nuclear receptor intended target family, where the subfamily is orphan.
Human liver HepG2 cells are transiently transfected with multiple reporter transcription units (MRTUs) in 6-well plates using FuGene 6 reagent (Roche; 3 ml FuGene/1 mg DNA). The MRTU constructs are regulated by a cis-regulating element (promoter). […] A major difference between the CIS and TRANS system is that in CIS activities of endogenous TFs are measured, whereas the TRANS assay evaluates changes in activities of exogenous, chimeric NR-Gal4 proteins. […] At the end of 24 hour incubation, total RNA was isolated using TriZol reagent (Invitrogen). The isolated RNA is then reverse-transcribed using oligo(dT) primer and Mo-MLV reverse transcriptase (Invitrogen) with DNAse I (Ambion) treatment for 30 min. The one-tenth of the produced cDNA was amplified by PCR using Taq DNA polymerase (Invitrogen) and two reporter sequence-specific primers. The PCR products were fluorescently labeled by primer extension with 6-arboxyfluorescein (6-FAM) 5'-labeled reporter sequence-specific primer (2 min at 95 C, 20 s at 68 C and 10 min at 72 C) and these products were digested with 5U of HpaI (New England Biolabs) for 2h at 37 C. The fragments were purified using Qiaquick PCR columns (Qiagen), analyzed on an ABI 3130xL genetic analyzer (Applied Biosystems) with peak positions identified by using a set of X-rhodamine (ROX)-labeled MapMarker1000 molecular weight standards (BioVentures). The raw capillary electrophoresis data was processed using Attagraph software (Attagene).
Take `Nc1ncn([C@@H]2O[C@H](CO)[C@@H](O)[C@H]2O)c(=O)n1`: the molecule was classed as inactive.

Turning to `O=C(c1ccc(O)cc1)c1ccc(O)cc1O`, the call was inactive.

By AC50 is commonly meant the concentration giving half of the maximal activity seen. In the case of `FC(F)(F)C(=NOCC1OCCO1)c1ccc(Cl)cc1`, the AC50 is 100 µM (active).

On to `CC=CCO`, for which the molecule was called inactive.

For the molecule `COC(=O)C1=C(C)NC(C)=C(C(=O)OCC(C)C)C1c1ccccc1[N+](=O)[O-]` (stereo not given), the molecule was classed as inactive.

Consider `Nc1ccc2cc3ccccc3cc2c1`, for which the molecule was classed as inactive.

Turning to `C=C1[C@H]2CC[C@@H]3[C@H]2C(C)(C)CCC[C@]13C`, the molecule was classed as inactive.

Take `CCCCCc1ccc(Cl)cc1`: the molecule was classed as inactive.

With `Nc1ccc(N=Nc2ccccc2)c(N)n1`, the molecule was called inactive.

As for `Cc1ccc(C(C)c2ccc(C)c(C)c2)cc1C`, the outcome was inactive.

For `OCCCS`, the molecule was called inactive.

Regarding `O=C(c1ccccc1)c1ccc(O)c(O)c1O`, the molecule was called inactive.

Regarding `C1CN(SSN2CCOCC2)CCO1`, the call was inactive.

With `COC(=O)c1sccc1S(N)(=O)=O`, the result was inactive.

Regarding `CCCCCCCCCCCCCCCCCC#N`, the call was inactive.

Turning to `CC(C)=CCCC(C)C=O` (stereo not given), the molecule was called inactive.

In the case of `CCOC(=O)CC`, the call was inactive.

As for `CCO[Si](CCCN=C=O)(OCC)OCC`, the molecule was classed as inactive.

As to `C=C(C)C(=O)OCCOc1ccccc1`, the molecule was called inactive.

Regarding `C=CC(=O)OCCOC1C2CCC1C1CC=CC12` (stereo not given), the result was inactive.

Turning to `CCC(=O)Oc1ccc(/C(CC)=C(\CC)c2ccc(OC(=O)CC)cc2)cc1`, the AC50 is 26.1 µM (active).

As for `OCCN(CCO)c1ccccc1`, the outcome was inactive.

As for `CC(C)c1ccc2cc(C(C)C)ccc2c1`, the molecule was called inactive.

`Cc1cc(C)c(C)c(C)c1`: the molecule was called inactive.

Consider `O=C(C=Cc1ccccc1)OCc1ccccc1`, for which the result was inactive.

For `CC(C)=CCC/C(C)=C\C#N`, the call was inactive.

As for `CCCCC(CC)COC(=O)c1ccccc1` (stereo not given), the molecule was classed as inactive.

Take `CC=C1CC2C=CC1C2` (stereo not given): the outcome was inactive.

As to `O=S(=O)(O)c1ccccc1C=Cc1ccc(-c2ccc(C=Cc3ccccc3S(=O)(=O)O)cc2)cc1`, the result was inactive.

In the case of `COc1cc(NC(=O)CC(C)=O)c(OC)cc1Cl`, the result was inactive.

In the case of `FC(F)=C(F)OC(F)(F)C(F)(F)C(F)(F)F`, the molecule was classed as inactive.

Take `Cc1ccc(N/N=c2\c(=O)cc/c(=N/Nc3ccc(S(=O)(=O)O)cc3)c2=O)c(C)c1`: the molecule was classed as inactive.

In the case of `NC(=O)OCC(COC(N)=O)c1ccccc1`, the call was inactive.

As to `Nc1ccc(Cl)cc1Cl`, the call was inactive.

In the case of `C=CC(C)(CCC=C(C)C)OC(=O)C(C)C` (stereo not given), the molecule was called inactive.

As to `C=C(C)C(=O)OCC(C)C`, the call was inactive.

As to `C=CCOCC(O)CCl` (stereo not given), the result was inactive.

Take `CCCCNc1ccc(NCCCC)c2c1C(=O)c1ccccc1C2=O`: the outcome was inactive.

For the molecule `COC(=O)/C=C/C(C)=C\C=C\C(C)=C\C=C\C=C(C)\C=C\C=C(C)\C=C\C(=O)O`, the call was inactive.

`COc1ccc(C(Cl)=C(c2ccc(OC)cc2)c2ccc(OC)cc2)cc1`: the molecule was classed as inactive.

Source of the values: PubChem BioAssay (EPA / NIEHS).
